Experimental data as given in PubChem BioAssay AID1578 (Sanford-Burnham Center for Chemical Genomics, 2009).
Out of some 290,000 compounds screened, about 3,000 (1%) were called active. The list comes from a sample in which actives are over-represented; it also holds similar structures and randomly drawn compounds. A number with no mark means an inactive call. Cut-off read from the data, not from the text of the source: active = inhibition mostly above about 36% (no sharp cut-off); inactive = mostly below about 34%.

Test: NOD1 signaling inhibitors, primary screen, cell-based, luminescence, uHTS (AID 1578);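 note: HEK-293T reporter cells stimulated with the NOD1 agonist gamma-tri-DAP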
Conditions: NOD1-driven NF-kB luciferase reporter cells, at 4 µM, active compounds read high
With `CCC1OC2(C)OC(=N)C1(C#N)C(C#N)(C#N)C2c1ccccc1` (stereo unspecified) the inhibition was -1.7%.
For `Cn1c2ccccc2c(=O)c2ccc(C#CC3(O)CCCCC3)cc21`, the inhibition was 82% (active).
Molecule `CCc1cc(/C(Cc2ccccn2)=N\Nc2ccccc2)c(O)cc1O` has an inhibition of -20.2%.
`Cc1cccc(/N=C/c2c(O)ccc3oc4c(c23)CCCC4)n1` showed an inhibition of 3.8%.
`O=C(c1ccccc1-c1nc(-c2ccccc2)no1)N1CCCC1` showed an inhibition of -35%.
Molecule `O=C(NC(c1cccnc1)C(F)(F)F)c1cc(COc2ccc3c(c2)CCCC3)on1` (stereo unspecified) has an inhibition of 1.4%.
For `COc1ccccc1N1CCN(C(=O)CSc2nc3ccccc3nc2N2CCC(C)CC2)CC1`, the inhibition was 58.1% (active).
In the case of `COc1cccc(/C=C/c2n[nH]c(=O)c(C#N)c2C)c1`, the inhibition is reported as -7.2%.
Work on `C=C(C)CN(CC)C(=O)CC1C(=O)NCCN1CC(C)(C)C` (stereo unspecified) yielded an inhibition of -7.4%.
`NC(=O)c1cc2ccccc2o/c1=N\NC(=O)c1ccc(F)cc1` gave an inhibition of -3.2%.
In the case of `c1ccc(COc2cccc(CNCc3cccnc3)c2)cc1`, the inhibition is reported as -20%.
For `N#CCCN(C(=O)Nc1ccc(Cl)cc1)c1ccccc1`, the inhibition was -13%.
Work on `CC(C)COC(=O)c1cccc2c1-c1ccccc1/C2=N\O` yielded an inhibition of 14.1%.
With `CCOC1(OCC)C(c2ccc(Cl)cc2)C(C#N)(C#N)C1(OCC)OCC` (stereo unspecified) the inhibition was -5.8%.
In the case of `Cc1ccc(NC(=O)CC2SC(=NC3CCCCC3)NC2=O)cc1` (stereo unspecified), the inhibition is reported as -23.2%.
Work on `O=C(Nc1ncccc1Cl)c1ccccc1F` yielded an inhibition of -31.4%.
In the case of `COc1cccc(/C=C/C(=O)c2ccc(NC3=NCCCS3)cc2)c1`, the inhibition is reported as -44.4%.
`Cc1nc2ccccc2nc1CSc1nnc(N)s1` showed an inhibition of -18%.
Work on `O=C(Cn1cnc(S(=O)(=O)N2CCCCC2)c1)NCc1ccco1` yielded an inhibition of -11.7%.
Work on `COc1ccc(O)c(/C=N/NS(=O)(=O)c2ccc(C)cc2)c1` yielded an inhibition of 1.6%.
`CCOc1ccc(N(CC(=O)O)S(=O)(=O)c2ccc(F)cc2)cc1` gave an inhibition of 22.2%.
With `COc1ccc(-c2csc(/C(C#N)=C\c3cccc([N+](=O)[O-])c3)n2)cc1` the inhibition was -40.1%.
For `O=C(NNC(=S)Nc1ccccc1)c1ccccc1[N+](=O)[O-]`, the inhibition was -34.4%.
Work on `CN1Cc2c(N3CCOCC3)nc3sc(C#N)c(N)c3c2CC1(C)C` yielded an inhibition of -1.3%.
`COc1cc(OC)cc(OCC(O)Cn2cnc(-c3ccccc3)c2)c1` (stereo unspecified) gave an inhibition of -19.2%.
Work on `COc1ccc(Cl)cc1NC(=O)CSc1nc(C)cc(C)n1` yielded an inhibition of -29.7%.
`O=C(C1COc2ccccc2O1)N1CCCC1` (stereo unspecified) showed an inhibition of 9.4%.
Molecule `Cc1ccc(-c2nc3cnccn3c2Nc2ccccc2)o1` has an inhibition of -18.2%.
With `COc1ccc(-c2cc(NCCc3ccncc3)n3ncnc3n2)cc1` the inhibition was 2.6%.
In the case of `COCCNC(=O)/C(C#N)=C/c1nc(N(C)C)n(-c2ccc(F)cc2)c1Cl`, the inhibition is reported as -7.8%.
With `CCOC(=O)C1CCCN(C(=O)CCCn2nnnc2CN2CCC(C)CC2)C1` (stereo unspecified) the inhibition was -6.9%.
`O=C(CCCOc1ccccc1)Nc1nncs1` showed an inhibition of 2.6%.
Work on `CCN(CC)S(=O)(=O)c1ccc(NS(=O)(=O)c2ccc3oc(=O)[nH]c3c2)cc1` yielded an inhibition of 22.1%.
With `CCOC(=O)c1c(C)oc2c1c(C=NC1CCS(=O)(=O)C1)c(O)c1ccccc12` (stereo unspecified) the inhibition was 75.8% (active).
For `O=CNCc1nc2ccccc2n1CCc1ccccc1`, the inhibition was 66% (active).
`Cc1nc(N2CCOCC2)nc(OCCN(C)C)c1[N+](=O)[O-]` showed an inhibition of -6.3%.
For `Cc1ccc(C(=O)c2cncc(Br)c2)cc1`, the inhibition was 48.9% (active).
For `CCOc1ccc(CNC(=O)CCCC(=O)n2ncc3cc(C)ccc32)cc1`, the inhibition was -10.4%.
For `CCOC(=O)c1nn(-c2ccc3c(c2)CCN3C(C)=O)cc1O`, the inhibition was -27.8%.
In the case of `CCOC(=O)CNC(=O)CSc1ncnc2c1cnn2Cc1ccccc1`, the inhibition is reported as 55.8% (active).
Work on `O=Cc1ccccc1OCc1ccc2c(c1)OCO2` yielded an inhibition of 16.8%.
In the case of `CCOC(=O)c1sc(NC(=O)c2cccc(S(=O)(=O)N3CCc4ccccc43)c2)c(C#N)c1C`, the inhibition is reported as 79.7% (active).
With `CN(Cc1ccon1)Cc1cn(C)nc1-c1ccc2c(c1)OCCO2` the inhibition was -26.3%.
For `Cc1oc(-c2cc(F)ccc2F)nc1CN1CCN(c2cnccn2)CC1`, the inhibition was -26%.
In the case of `O=C(c1ccco1)N1CCN(c2nc(C3CC3)nc3c2nnn3Cc2ccccc2Cl)CC1`, the inhibition is reported as 44.4% (active).
For `CCCCOc1ccc(CSc2nc(C)[nH]c2[N+](=O)[O-])cc1[N+](=O)[O-]`, the inhibition was 39.8% (active).
For `Cc1ccc(S(=O)(=O)NC2CC2)s1`, the inhibition was 45.4% (active).
`Cc1cc(C)c(OCCCCn2cnc3ccccc3c2=O)c(C)c1` gave an inhibition of 12.5%.
`Nc1cccc(Nc2ncnc3ccccc23)c1` gave an inhibition of 3%.
`CCOC(=O)CC1C(=O)NCCN1c1nc2ccc(C)cn2c(=O)c1/C=C1\SC(=S)N(CC(C)C)C1=O` (stereo unspecified) showed an inhibition of 3.2%.
Work on `Cc1ccc(NC(=S)NCC(O)c2ccccc2)c(C)c1` (stereo unspecified) yielded an inhibition of -31%.
`O=C(COC(=O)C1CC2C=CC1C2)Nc1cccc(S(=O)(=O)N2CCCCC2)c1` (stereo unspecified) gave an inhibition of -18.1%.
`O=C(N/N=C/c1ccc2c(c1)OCO2)c1ccc2c(c1)OCO2` gave an inhibition of -42.6%.
`CC(C)N(Cc1ccccc1)C(=S)Nc1ccccc1F` showed an inhibition of -3.5%.
In the case of `CCOc1ccc(OCC)c(N=c2oc3c(C)ncc(CO)c3cc2C(N)=O)c1`, the inhibition is reported as 23.3%.
In the case of `O=C(Nc1ccc(Br)cc1)c1cc(-c2ccc3c(c2)OCO3)on1`, the inhibition is reported as -33.8%.
In the case of `Cc1c(/C=C/C(=O)c2cccs2)cnn1C`, the inhibition is reported as 20.7%.
Molecule `Cc1[nH]n(-c2ccccc2)c(=O)c1/C=N/N1C(=O)c2cccc3cccc(c23)C1=O` has an inhibition of -49.6%.
Work on `O=C(Cc1ccc(F)cc1)Nc1nccs1` yielded an inhibition of -24.2%.
Molecule `CCN(CC(=O)Nc1ccc2c(c1)OCCO2)S(=O)(=O)c1ccccc1` has an inhibition of -42.6%.
`Cc1ccc2[nH]c(=O)c3cc(C(=O)NC(C)C)sc3c2c1` showed an inhibition of -4.6%.
`Cc1cccc(CCNC(=O)CNS(=O)(=O)c2ccc3nc(C)sc3c2)c1` gave an inhibition of 12.4%.
`O=C(N/C(=C/c1ccc(Br)cc1)C(=O)N1CCOCC1)c1ccco1` showed an inhibition of -24.4%.
`c1ccc(C2NCCn3cccc32)cc1` (stereo unspecified) showed an inhibition of -14.6%.
In the case of `O=C(O)c1ccc2c(=O)n3c(nc2c1)/C(=C/c1ccc(C(F)(F)F)cc1)CC3`, the inhibition is reported as 1.9%.
`CC(=O)c1cccc(NC(=O)c2ccc(N(Cc3ccccc3C)S(C)(=O)=O)cc2)c1` showed an inhibition of 6.4%.
